Screening data: PubChem BioAssay, The Scripps Research Institute Molecular Screening Center
SRC3 TRFRET art = TR-FRET artefact, counter-screen to PPARgamma/SRC-3 agonist assay; PPARgamma/SRC-3 format; active compounds read high; TR-FRET ratio at 8 µM; actives 0.39% (n = 99,000)
SRC1 TRFRET art = flags TR-FRET format artefacts in PPARgamma SRC-1 recruitment agonist screen. TR-FRET detection artefact counter-screen, emission ratio; active compounds read high. actives 0.34% (n = 99,000). TR-FRET ratio at 8 µM; in the data active means TR-FRET ratio above about 2300
PPARg SRC-2 ag = agonists of SRC-2 recruitment by human PPARgamma; actives 0.34% (n = 200,000); activation, % at 8 µM; PPARgamma LBD-SRC-2 recruitment, biochemical; P37231; AID 1032; in the data active means activation above about 22%;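 further: 0% = vehicle and 100% = reference agonist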
Target sequence (P37231 whole entry, looked up, the tested form may be a part): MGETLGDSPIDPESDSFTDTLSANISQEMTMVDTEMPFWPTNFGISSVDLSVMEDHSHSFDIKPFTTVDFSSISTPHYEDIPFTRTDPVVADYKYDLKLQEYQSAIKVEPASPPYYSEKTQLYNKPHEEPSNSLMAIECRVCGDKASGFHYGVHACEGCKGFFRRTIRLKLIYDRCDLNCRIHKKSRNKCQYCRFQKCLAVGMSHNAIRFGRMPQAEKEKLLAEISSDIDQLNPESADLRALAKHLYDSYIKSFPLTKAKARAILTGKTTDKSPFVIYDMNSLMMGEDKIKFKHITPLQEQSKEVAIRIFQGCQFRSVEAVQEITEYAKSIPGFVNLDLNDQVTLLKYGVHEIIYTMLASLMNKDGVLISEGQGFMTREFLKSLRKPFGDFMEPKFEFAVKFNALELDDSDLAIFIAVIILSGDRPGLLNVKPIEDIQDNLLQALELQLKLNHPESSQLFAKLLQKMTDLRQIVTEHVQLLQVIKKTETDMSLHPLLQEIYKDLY
PPARg SRC-1 ag = PPARgamma-driven SRC-1 recruitment agonism; P37231; PPARgamma-SRC-1 coactivator recruitment biochemical assay; activation, % at 8 µM; actives 0.41% (n = 200,000); AID 631; in the data active means activation above about 19%;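 further: 0% = DMSO and 100% = reference agonist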
PPARg SRC-3 ag = agonists of human PPARgamma SRC-3 coactivator recruitment | AID 731 | biochemical PPARgamma/SRC-3 coactivator recruitment assay | P37231 | activation, % at 8 µM | actives 0.26% (n = 200,000); in the data active means activation above about 23%;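 further: 0% = DMSO and 100% = reference agonist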
TR-FRET SRC-2 ct = TR-FRET artefact, counter-screen to PPARgamma/SRC-2 agonist assay. TR-FRET ratio at 8 µM. active compounds read high. AID 1049. actives 0.4% (n = 200,000)
Starred values were filed as active, the others as inactive; x = no result given. Rows were chosen to be rich in hits. Some 0.84% of all compounds tested hit in one or more screens of this group. Unless noted, no stated cut-off is given here; in the data, active means TR-FRET ratio above about 2000; inactive means the rest.

SMILES | SRC3 TRFRET art | SRC1 TRFRET art | PPARg SRC-2 ag | PPARg SRC-1 ag | PPARg SRC-3 ag | TR-FRET SRC-2 ct
CC(=O)N/C(=C\c1ccccc1)C(=O)NCC(=O)O | 1492 | 2024 | 6.6 | 9.3 | -1.7 | 1552
Cc1[nH]c2ccccc2c1SCC(=O)N1CCC(C)CC1 | 1659 | 1569 | -2.2 | 3.8 | 3.7 | 1696
Cc1cccc(N2CCN(C(=O)c3cc(C)oc3C)CC2C)c1 (stereo not given) | 1532 | 2332* | -0.1 | 13.5 | 1.3 | 1709
COc1ccc(C(=O)Nc2nc3c(s2)CCCC3)cc1S(=O)(=O)N1CCCc2ccccc21 | 2089* | 2068 | 9.5 | 1.1 | 5.2 | 1754
O=C(c1ccccc1)c1ccc2nc(-c3ccc(NC(=O)c4ccccc4Br)cc3)[nH]c2c1 | x | x | -0.5 | 8.6 | 7.8 | 2003*
CCCn1c(N)c(NCCN2CCOCC2)c(=O)[nH]c1=O | 1367 | 1499 | 1.6 | 0.4 | -0.8 | 1482
COc1ccc(-c2nc(-c3ccc(NC(=O)c4ccc(Br)o4)cc3)no2)cc1OC | x | x | 8.3 | 11.2 | 30.2* | 1699
CCOC(=O)c1c(NC(=O)CSc2nc(C)cc(C)c2C#N)sc(C(C)=O)c1C | x | x | 62.5* | 6.4 | 10.5 | 3647*
CCN(CC)CCn1c(NC(=O)c2ccc(Cl)cc2)nc2ccccc21 | x | x | 153.1* | -4.7 | 1.1 | 4842*
Cc1ccc(C)c(S(=O)(=O)N2CCN(CC(=O)Nc3sccc3C#N)CC2)c1 | 2054* | 1942 | 2.2 | 5.2 | 8.5 | 1734
Cc1c(N=Nc2ccc(O)cc2)c(=O)n(-c2ccccc2)n1C | 2164* | 2013 | 3.1 | 12.5 | 3.2 | 1632
O=c1[nH][nH]c(C(F)(F)F)c1/C=N/N1CCOCC1 | 1478 | 1785 | 2.2 | 2.0 | -0.4 | 1524
O=C(Nc1ccc(SC(F)F)cc1)c1ccc(F)cc1 | 1583 | 1921 | 9.0 | 8.9 | 7.7 | 1899
Cc1oc2ccc(OC(=O)COc3c(F)c(F)c(F)c(F)c3F)cc2c1C(=O)OC(C)C | 1635 | 1598 | 10.5 | 12.4 | 1.3 | 2175*
N#Cc1c(N)nc(SCC(=O)NCc2ccc3c(c2)OCO3)c(C#N)c1-c1cccs1 | x | x | 8.0 | 3.7 | 3.7 | 1660
O=C1CCC(C(=O)N(Cc2cccs2)C2(C(=O)NC3CCCCC3)CCCCC2)N1 (stereo not given) | 1673 | 2103 | 6.5 | -3.5 | 8.1 | 1402
Cc1nc(SCC(=O)Nc2ccccc2)c2oc3ccccc3c2n1 | x | x | -2.4 | -0.6 | -2.5 | 1248
Cc1nc(SCC(=O)Nc2ccc(F)cc2)c2oc3ccccc3c2n1 | x | x | 1.5 | 30.1* | 4.5 | 1446
COc1cc(C(=O)NNC(=O)c2cc(C)[nH]n2)cc(OC)c1OC | 1356 | 1750 | 0.9 | -5.7 | -0.4 | 1400
O=C(N/N=C/c1cn(-c2ccccc2)nc1-c1cccnc1)c1cccnc1 | 1612 | 2335* | 10.3 | 18.1 | 2.9 | 1628
O=S(=O)(Nc1cccc(C(F)(F)F)c1)c1cnc[nH]1 | 1615 | 1838 | 34.9* | 4.9 | 0.8 | 1811
Cc1ccc(NC(=O)/C(=C/c2cccc([N+](=O)[O-])c2)NC(=O)C2CCCCC2)c(C)c1 | x | x | -0.6 | -4.7 | 4.9 | 1516
Cn1nc(-c2ccccc2)c(C(=O)Nc2ccc(C(F)(F)F)cc2)c1Cl | x | x | 1.4 | 5.0 | 32.2* | 1625
CC(OC(=O)Cc1n[nH]c(=O)c2ccccc12)C(=O)Nc1cccc([N+](=O)[O-])c1 (stereo not given) | 1541 | 1744 | -9.8 | 5.4 | 1.7 | 1365
Cc1ccc(-n2c(=S)[nH]c3sc4c(c3c2=O)CCC4)cc1 | 2074* | 2142 | 12.0 | 8.3 | 7.7 | 1859
SMILES | SRC3 TRFRET art | SRC1 TRFRET art | PPARg SRC-2 ag | PPARg SRC-1 ag | PPARg SRC-3 ag | TR-FRET SRC-2 ct
O=C(c1nn(Cc2ccccc2)c(=O)c2ccccc12)N1CCN(C/C=C/c2ccccc2)CC1 | x | x | 12.5 | 8.7 | 11.2 | 1718
O=C(NCc1n[nH]c(=S)n1-c1ccc(Br)cc1)c1ccc(S(=O)(=O)N2CCCC2)cc1 | 1545 | 1793 | 3.1 | 5.1 | 0.3 | 1416
c1ccc(-n2ncc3c(NCc4cccs4)ncnc32)cc1 | 2147* | 1950 | 8.9 | 8.2 | 5.4 | 1716
Cc1nn(CCc2nc(-c3ccco3)cs2)c2[nH]c(=O)cc(C(F)(F)F)c12 | 2055* | 1614 | 8.5 | 9.0 | -1.2 | 1605
O=C(C1=C[C@@H](c2ccc(C(F)(F)F)cc2)C[C@@H](OCCCCO)O1)N1CCN(Cc2ccc3c(c2)OCO3)CC1 | 1594 | 1799 | -0.4 | 9.7 | 31.6* | 1423
Cc1ccccc1NC(C)C(=O)N/N=C/c1ccccc1OCc1cccc(Br)c1 (stereo not given) | x | x | 2.2 | -2.1 | 0.3 | 1387
Cc1ccc(N2C(=O)C3CCC(c4ccccc4)CC3C2=O)cc1 (stereo not given) | 1599 | 2647* | -3.0 | 37.0* | 0.4 | 1420
O=C(O)CCC(=O)Nc1cccc(C(=O)Nc2ccc(Br)cc2)c1 | 1559 | 1893 | -9.6 | 6.9 | 2.0 | 1565
Cc1ccc(NC(=O)CSc2ncnc3ccccc23)cc1S(=O)(=O)N1CCCCC1 | 2119* | 1842 | 0.8 | 4.7 | 4.8 | 1451
CCOc1ncccc1C(=O)NCc1ccccc1Cl | 1319 | 1639 | 5.7 | 5.4 | 3.9 | 1560
COc1ccc2c(c1)[nH]c(=O)c1sc3ccccc3c12 | x | x | 6.9 | 14.7 | 7.7 | 1661
CN(C)/C=C(\C#N)C(=O)Nc1ccc(O)cc1F | 1512 | 1925 | 8.0 | 13.0 | 4.2 | 1617
CCC(C)n1c(SCc2ccccc2)nc2ccsc2c1=O (stereo not given) | 1726 | 1982 | 4.8 | 7.4 | 0.5 | 1737
CCOC(=O)N1CCC(=NNC(=O)c2ccc(O)cc2)CC1 | 1428 | 1781 | -6.8 | 1.8 | -7.6 | 1519
CC1(CCC#N)N=C(SCCC#N)N(c2ccccc2)C1=O (stereo not given) | x | x | 7.9 | 2.4 | 1.5 | 1990*
Cc1cc(C2C(C#N)=C(N)Oc3n[nH]c(C)c32)c(C)s1 (stereo not given) | x | x | 3.7 | -2.0 | 5.7 | 1518
O=C(N/N=C/C=C\c1ccccc1[N+](=O)[O-])c1ccco1 | 1595 | 1928 | 3.5 | 14.3 | 6.5 | 1978*
O=C1CCCN1CCC1CCN(C(=S)Nc2ccc(F)cc2)CC1 | x | x | 22.0* | -1.0 | 14.6 | 1700
CC(=O)c1c(C)n(C)c2ccc(OC(=O)c3ccc([N+](=O)[O-])cc3)cc12 | 1599 | 1873 | 11.7 | 3.0 | 4.9 | 1434
CSc1nc(N)nc(SCC(=O)C23CC4CC(CC(C4)C2)C3)c1C#N | x | x | 4.5 | 2.0 | 13.4 | 1593
CCOC(=O)c1c(NC(=O)CN2CCCc3ccccc32)sc(C)c1CC | 1716 | 1732 | -2.9 | -3.3 | 0.2 | 1410
N#Cc1ccc(OCC(=O)OCC(=O)Nc2cc(C(F)(F)F)ccc2N2CCOCC2)cc1 | 1487 | 1707 | 0.0 | -0.3 | -4.1 | 1508
